Shown are actives, neighbours in structure and some others; about 11% of the full set was active somewhere.
G9a block: qHTS Assay for Inhibitors of Histone Lysine Methyltransferase G9a | G9a H3K9 monomethylation, AlphaScreen, 2 h | Potency, µM (doses to about 102 µM), for the others: top-dose activity, negative = inhibition, actives largely listed as inhibitors | hit rate 8.8% among 350,000 | AID 504332, 2011; note: potency is the fitted concentration of half-maximal effect; nearly all actives have a fitted effect of over 75% in size
Target sequence (Q96KQ7 913-1193 limits assumed): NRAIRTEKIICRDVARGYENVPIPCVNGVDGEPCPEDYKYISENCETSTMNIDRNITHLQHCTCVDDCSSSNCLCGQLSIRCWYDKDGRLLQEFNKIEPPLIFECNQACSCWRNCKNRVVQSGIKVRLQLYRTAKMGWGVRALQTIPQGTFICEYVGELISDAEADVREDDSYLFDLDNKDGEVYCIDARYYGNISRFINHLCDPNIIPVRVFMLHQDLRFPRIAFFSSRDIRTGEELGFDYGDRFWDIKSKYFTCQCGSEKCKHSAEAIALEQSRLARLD
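AlphaScreen read-out: biotin-H3K9 peptide (500 nM) methylation by 20 nM enzyme with 20 uM SAM, 2 h at room temperature after 15 min compound preincubation; anti-monomethyl H3K9 antibody plus donor/acceptor beads, 10 min dark.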
Tau fibril ThT: qHTS for Inhibitors of Tau Fibril Formation, Thioflavin T Binding; Microtubule-associated protein tau (Homo sapiens), P10636; recombinant tau K18 P301L, heparin-induced fibrillization, ThT fluorescence; Potency, µM (highest dose often 57.4 µM), for inactives: top-dose activity, negative = inhibition, most hits filed as inhibitors; hit rate 2.1% among 270,000; AID 1460, 2008; note: potency is the fitted concentration of half-maximal effect; nearly all actives have a fitted effect of over 55% in size
Target sequence (P10636 561-689 P618L limits assumed): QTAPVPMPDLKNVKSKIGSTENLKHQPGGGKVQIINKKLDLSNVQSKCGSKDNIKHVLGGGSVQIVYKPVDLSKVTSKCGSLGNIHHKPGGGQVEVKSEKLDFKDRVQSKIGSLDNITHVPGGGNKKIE
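Heparin-induced (20 uM) aggregation of recombinant human K18 P301L tau, 15 uM unlabeled with 0.24 uM labeled, pH 7 acetate buffer, 6 hr at 37 C with compound. Fibrils quantified by 30 uM ThT fluorescence after 1 hr ambient incubation.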
Coupling enz: qHTS Assay for Inhibitors of Fructose-1,6-bisphosphate Aldolase from Giardia Lamblia: Coupling assay counterscreen; coupling enzyme system counterscreen, AmpLite Red fluorescence; activity change, negative = inhibition, % at 58.2 µM, hits read low; hit rate 0.67% among 290,000; AID 2472, 2010; in the data active = activity change below about -30%
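Final compound at 57.5 uM, incubated 10 min at RT with coupling enzyme reagent (glyceraldehyde-3-phosphate), then 20 min with substrate and AmpLite Red detection. Fluorescence read at 525/598 nm; tests interference with the coupling assay, not aldolase inhibition.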
Tau FP inhib: qHTS for Inhibitors of Tau Fibril Formation, Fluorescence Polarization; Microtubule-associated protein tau (Homo sapiens), P10636; K18 P301L tau heparin fibrillization, Alexa594 FP, 6 h; Potency, µM (series often up to 57.7 µM), for the others: top-dose activity, negative = inhibition, actives largely listed as inhibitors; hit rate 0.39% among 280,000; AID 1468, 2008; note: potency is the fitted concentration of half-maximal effect; nearly all actives have a fitted effect of over 55% in size
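Steps: dispense K18 P301L tau (15 uM plus 0.24 uM Alexa 594 tracer, final) in pH 7 sodium acetate; add compound; add heparin (20 uM final); incubate 6 hr, 37 C; add ThT (30 uM final); after 1 hr ambient, read FP.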
Tau fluor counter: Counterscreen qHTS for Inhibitors of Tau Fibril Formation, Fluorescence Polarization. tau K18 P301L Alexa594 fluorescence, heparin fibrillization. Potency, µM (series often up to 57.7 µM), without a hit: at the top dose activity change, negative = decrease. hit rate 0.93% among 280,000. AID 1463, 2008; note: potency is the fitted concentration of half-maximal effect; nearly all actives have a fitted effect of over 55% in size
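Human tau K18 P301L (15 uM unlabeled, 0.24 uM Alexa 594-labeled) in 100 mM sodium acetate pH 7 with 20 uM heparin, 6 hr at 37 C. ThT 30 uM added, 1 hr ambient; Alexa 594 FP and total fluorescence read at 555/632 nm.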
Sfp inh: qHTS Assay for Inhibitors of Bacillus subtilis Sfp phosphopantetheinyl transferase (PPTase); Biochemical Sfp PPTase activity, qHTS; 4'-phosphopantetheinyl transferase ffp (Bacillus subtilis), Q9F4F7; hit rate 3.5% among 310,000; Potency, µM, for the others: largest response in the series, negative = inhibition, actives largely listed as inhibitors;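 note: the enzyme is Sfp with the accession as filed and its product quenches rhodamine fluorescence; potency is the fitted concentration of half-maximal effect; 0% = enzyme reaction without inhibitor and -100% = no enzyme wells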
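Fluorescence-quenching assay with 15 nM Sfp, 5 uM rhodamine-CoA and 12.5 uM BHQ-2-labelled ybbR peptide in pH 7.6 Hepes/MgCl2 buffer. Enzyme was pre-incubated with compound for 15 min at room temperature. Rate was taken from the 30-min fluorescence change (525/598 nm).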
* marks the source's active call; other numbers are inactive results; ? = inconclusive; / = no result given; [ ] = another dose, or the depositor's remark. Unless noted, calls come from the whole dose curve; as a rule, active = well fitted curve in the direction sought with a large enough effect; inconclusive = small, poorly fitted or top-dose-only effect, or another doubt; inactive = no such curve, though single readings can be large; an effect the other way counts as inactive or inconclusive. Unless noted, % is set by controls: 0 for no effect and ±100 for the full control effect.

SMILES	G9a block	Tau fibril ThT	Coupling enz	Tau FP inhib	Tau fluor counter	Sfp inh
COc1ccc(C(CNc2ccc(S(=O)(=O)N3CCN(C)CC3)cc2[N+](=O)[O-])N(C)C)cc1 (stereo not given)	-43%	/	/	/	/	/
Clc1cccc2sc(N3CCCCC3)nc12	14%[12.7 µM]	-6%	1	-2%	-6%	-24%
Cc1cc(=O)oc2c3c(ccc12)OCN(Cc1ccccc1Cl)C3	-30%[59 µM]	13%	/	0%	9%	/
N/C(Cn1cncn1)=N\NC(=O)c1ccc(Cl)cc1Cl	8.9µM*	-13%	3	-5%	-10%	0%
Oc1c(Br)cc(Br)cc1CNc1cccc2cccnc12	/	/	-29	/	/	40µM*
COCCNC(=O)CSc1nc2scc(-c3ccccc3)c2c(=O)[nH]1	50µM*	/	0	-10%	5%	16%
COc1ccc(NC(=O)Cn2c(C)cc3ccccc3c2=O)c(OC)c1	6%[59 µM]	?	/	-5%	-19%	/
Cc1ccc(/C=N/n2c(COc3ccccc3)n[nH]c2=S)cc1	8.9µM*	/	6	/	/	?
CCOc1ccc(-c2c(C(=O)N/N=C/c3cccc(Br)c3)nnn2-c2nonc2N)cc1	-7%	/	/	/	/	14%
CC12CCC(=O)N1C(C(=O)Nc1nc(-c3ccccc3Cl)cs1)CS2 (stereo not given)	50µM*	/	/	/	/	/
O=C(/C=C/c1cccnc1)/C=C/c1cccnc1	28µM*	4.5µM*	-1	?	-26%	14µM*
Cc1nc(SCC(=O)O)c(C#N)c(-c2ccco2)c1C(=O)N(C)C	-1%	-3%	0	5%	4%	-2%
CCOc1ccc(OCC)c(NC(=O)c2ccc(-c3ccccc3)s2)c1	22%[59 µM]	-9%	/	0%	-23%	/
Cc1ccccc1C(=O)Nc1ccnn1C1CCN(Cc2cnn(C(C)C)c2)CC1	?	/	0	/	/	8%
CCOc1ccc(-n2c(SCc3ccccc3)nc3c([nH]c4ccccc43)c2=O)cc1	-5%[59 µM]	8%	/	-8%	-4%	/
O=C(COc1ccccc1)Nc1ccc(S(=O)(=O)NCc2ccco2)cc1	50µM*	-17%	2	-6%	-20%	-7%
CCc1cc2c(N3CCCCC3)ncnc2s1	50µM*	-2%	-1	-4%	-8%	-25%
COc1cccc(Nc2nc3cc(Cl)c(Cl)cc3nc2-n2nc(C)cc2C)c1	-18%[59 µM]	-8%	/	-2%	-15%	/
COc1ccc(-c2nnc(SCC#N)o2)cc1	-43%	-15%	3	4%	0%	13%
Oc1ccc(C23CC4CC(CC(C4)C2)C3)cc1O	0.71µM*	/	-8	/	/	79µM*
CCOc1ccccc1NC(=O)c1cc2c(=O)oc3ccccc3c2s1	3%[59 µM]	1%	/	-8%	-4%	/
O=C(Nc1ccc(Br)c2cccnc12)c1cccc2ccccc12	-1%[59 µM]	-5%	/	-17%	-17%	/
CCCCOC(=O)c1c(C)oc2ccc(NS(=O)(=O)c3ccc4c5c(cccc35)C(=O)N4)cc12	?	?	2	-2%	16µM*[quencher]	6%
O=C(C1=C(O)C(=O)N(CC2CCCO2)C1c1cccc(O)c1)c1ccco1 (stereo not given)	45µM*	/	-1	/	/	4%
Cc1ccc(S(=O)(=O)N2CCOCC2)cc1N/N=C(\C#N)c1nc2ccccc2[nH]1	35µM*	?	-11	-6%	?	13%
SMILES	G9a block	Tau fibril ThT	Coupling enz	Tau FP inhib	Tau fluor counter	Sfp inh
COc1ccc2c(c1O)-c1ccccc1CCN(C)C2	-46%[59 µM]	?	2	9%	3%	15%
CN(C)S(=O)(=O)c1cccc(NC(=S)NCc2ccco2)c1	45µM*	-9%	10	-12%	-13%	?
CCCCN1C(=O)/C(=C2/Sc3ccccc3N2C)S/C1=N\c1ncn[nH]1	-4%	3%	1	-2%	-1%	15%
CCCCCC1(C)NC(=S)N(c2ccccc2)N1 (stereo not given)	?	?	0	-16%	-13%	40µM*
CC(C)CCNC(=O)C(NS(=O)(=O)c1ccc2c(c1)c(=O)n(C)c(=O)n2C)c1ccccc1 (stereo not given)	8.9µM*	-4%	0	-8%	-13%	-15%
CCCn1ncc(C(=O)NC2CCCN(Cc3ccc(Cl)cc3)C2)c1C (stereo not given)	1%	/	0	/	/	12%
O=C(CSc1nc2scc(-c3ccccc3)c2c(=O)[nH]1)N1CCCCC1	50µM*	?	4	3%	-7%	-9%
COc1ccc(NS(=O)(=O)c2ccc(OCC(=O)N3CCOCC3)cc2)cc1	2%[59 µM]	-13%	4	-1%	-5%	7%
CCCc1cc(=O)oc2cc(C)cc(OCC(=O)Nc3ccc(S(N)(=O)=O)cc3)c12	-14%	/	/	/	/	13%
CCc1[nH]nc(C(=O)N2CCCC(Nc3cccc(F)c3)C2)c1C (stereo not given)	/	/	/	/	/	-4%
COC(=O)c1c(NC(C)=O)sc(Cc2ccccc2)c1C	20%	-18%	0	?	-13%	-19%
CCOC(=O)CSc1nc(N)c(C#N)c(-c2cccs2)c1C#N	/	-1%	4	?	-5%	10%
CCOc1cc(C2NC(=O)c3c(sc4c3CCN(C)C4)N2)ccc1OC(=O)c1ccc(F)cc1 (stereo not given)	-30%[59 µM]	?	/	2%	-13%	/
CN(CC(=O)Nc1ccccc1Cl)C(=O)CSc1nnc(-c2ccco2)n1C	10%[2.33 µM]	/	/	/	/	/
CC(C)(C)c1nc(SCC(=O)N2CCCC2)c2ccccc2n1	50µM*	0%	0	-5%[2.34 µM]	3%[2.34 µM]	-16%
COC(=O)Cn1c(C)c(/C=C/c2cc[n+](C)cc2)c2ccccc21	40µM*	/	0	/	/	3%
O=C(NCCN1CCc2ccccc2C1)C1CCN(S(=O)(=O)N2CCC3(CC2)OCCO3)CC1	8%[12.7 µM]	-8%	-1	3%	-3%	-27%
N#CC(C#N)=C1C=CC=CN1/C(=C\c1ccco1)C(=O)c1ccc(-c2ccccc2)cc1	-28%[59 µM]	16µM*	1	?	-29%	10%
CCc1ccc(-n2c(CCC(=O)O)ccc2-c2ccc(F)cc2)cc1	10µM*	-10%	/	-1%	-4%	/
Cc1ccc(Nc2cc(C)nc(-c3ccccc3O)n2)cc1	38%	?	-2	?	8.9µM*[quencher]	12%

Source: PubChem BioAssay (National Center for Advancing Translational Sciences (NCATS))
